# From PubChem BioAssay AID1159580 (chemical genetic matrix, 2015)
# “And” between values parts separate entries of the source, which are not always exact repeats. Identical values can stand only once. Among all 5,500 compounds or so, about 2,000 (36%) were called active. Not shown: some 18% with an inconclusive outcome. The list shows a part of the results. A number with no mark means an inactive call. Cut-off read from the data, not from the text of the source: active = normalized growth mostly below about 0.91 (no sharp cut-off); inconclusive = no clear call, values can overlap the other calls; inactive = mostly above about 0.92.
# Test: chemical genetic growth profiling, strain panel (AID 1159580);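 note: tested at 20 µM; growth read once vehicle control cultures reached saturation at 30 °C; 1 = growth at the plate median or of vehicle wells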
# Settings: S. cerevisiae deletion strains, growth OD
smiles,measurement,setting,value
CC(=O)O[C@@H]1CC[C@@]2(C)C(CC[C@]3(C)C2CC=C2C4CC(C)(C)CC[C@]4(C(=O)O)CC[C@]23C)C1(C)C (stereo partly drawn),normalized growth,"locus YAL021C, strain ccr4, stronger effect = lower value",0.949
same,normalized growth,"locus YAL026C, strain drs2, stronger effect = lower value",0.957
same,normalized growth,"locus YAL030W, strain snc1, stronger effect = lower value",0.98
same,normalized growth,"locus YBL061C, strain skt5, stronger effect = lower value",0.955
same,normalized growth,"locus YBR009C, strain hhf1, stronger effect = lower value",1.01
same,normalized growth,"locus YBR021W, strain FUR4, stronger effect = lower value",1
same,normalized growth,"locus YBR023C, strain chs3, stronger effect = lower value",0.918
same,normalized growth,"locus YBR171W, strain sec66, stronger effect = lower value",1
same,normalized growth,"locus YBR229C, strain ROT2, stronger effect = lower value",0.992
same,normalized growth,"locus YBR231C, strain swc5, stronger effect = lower value",0.913
same,normalized growth,"locus YBR279W, strain paf1, stronger effect = lower value",0.982
same,normalized growth,"locus YCL011C, strain gbp2, stronger effect = lower value",0.965
same,normalized growth,"locus YCL016C, strain dcc1, stronger effect = lower value",0.96
same,normalized growth,"locus YCL029C, strain bik1, stronger effect = lower value",0.996
same,normalized growth,"locus YCL061C, strain MRC1, stronger effect = lower value",1
same,normalized growth,"locus YCL069W, strain vba3, stronger effect = lower value",1.01
same,normalized growth,"locus YCR088W, strain abp1, stronger effect = lower value",1.01
same,normalized growth,"locus YDL005C, strain med2, stronger effect = lower value",0.99
same,normalized growth,"locus YDL035C, strain GPR1, stronger effect = lower value",1.05
same,normalized growth,"locus YDL040C, strain nat1, stronger effect = lower value",1
same,normalized growth,"locus YDL074C, strain BRE1, stronger effect = lower value",1.07
same,normalized growth,"locus YDL101C, strain DUN1, stronger effect = lower value",0.975
same,normalized growth,"locus YDL134C, strain PPH21, stronger effect = lower value",0.974
same,normalized growth,"locus YDL185W, strain tfp1, stronger effect = lower value",0.976
same,normalized growth,"locus YDL192W, strain arf1, stronger effect = lower value",1.01
same,normalized growth,"locus YDR001C, strain nth1, stronger effect = lower value",1.01
same,normalized growth,"locus YDR069C, strain doa4, stronger effect = lower value",0.84 (active)
same,normalized growth,"locus YDR101C, strain arx1, stronger effect = lower value",1.02
same,normalized growth,"locus YDR137W, strain rgp1, stronger effect = lower value",1.02
same,normalized growth,"locus YDR159W, strain sac3, stronger effect = lower value",1.03
same,normalized growth,"locus YDR162C, strain NBP2, stronger effect = lower value",1.03
same,normalized growth,"locus YDR195W, strain ref2",1.04
same,normalized growth,"locus YDR297W, strain sur2, stronger effect = lower value",0.939
same,normalized growth,"locus YDR318W, strain mcm21, stronger effect = lower value",1.01
same,normalized growth,"locus YDR334W, strain swr1, stronger effect = lower value",0.985
same,normalized growth,"locus YDR335W, strain msn5, stronger effect = lower value",0.957
same,normalized growth,"locus YDR388W, stronger effect = lower value",0.983
same,normalized growth,"locus YDR392W, strain spt3, stronger effect = lower value",0.95
same,normalized growth,"locus YDR502C, strain sam2, stronger effect = lower value",0.978
same,normalized growth,"locus YEL003W, strain gim4, stronger effect = lower value",0.976
same,normalized growth,"locus YEL037C, strain rad23, stronger effect = lower value",0.99
same,normalized growth,"locus YEL061C, strain CIN8 (second series), stronger effect = lower value",1.01
same,normalized growth,"locus YEL061C, strain CIN8, stronger effect = lower value",1
same,normalized growth,"locus YER015W, strain faa2, stronger effect = lower value",0.936
same,normalized growth,"locus YER016W, strain bim1, stronger effect = lower value",0.965
same,normalized growth,"locus YER110C, stronger effect = lower value",0.976
same,normalized growth,"locus YER111C, strain swi4, stronger effect = lower value",0.96
same,normalized growth,"locus YER155C, strain BEM2 (second series), stronger effect = lower value",0.964
same,normalized growth,"locus YER155C, strain BEM2, stronger effect = lower value",0.985
same,normalized growth,"locus YER167W, strain BCK2, stronger effect = lower value",1.01
same,normalized growth,"locus YFR010W, strain ubp6, stronger effect = lower value",0.949
same,normalized growth,"locus YGL078C, strain dbp3, stronger effect = lower value",0.977
same,normalized growth,"locus YGL086W, strain mad1, stronger effect = lower value",1.04
same,normalized growth,"locus YGL167C, strain pmr1, stronger effect = lower value",0.986
same,normalized growth,"locus YGL173C, strain kem1, stronger effect = lower value",0.902 (active)
same,normalized growth,"locus YGL227W, strain vid30, stronger effect = lower value",1.01
same,normalized growth,"locus YGL240W, strain doc1, stronger effect = lower value",1.08
same,normalized growth,"locus YGL248W, strain PDE1, stronger effect = lower value",0.998
same,normalized growth,"locus YGL253W, strain hxk2, stronger effect = lower value",0.984
same,normalized growth,"locus YGR135W, strain pre9, stronger effect = lower value",0.954
same,normalized growth,"locus YGR229C, strain SMI1, stronger effect = lower value",0.988
same,normalized growth,"locus YGR252W, strain gcn5, stronger effect = lower value",0.982
same,normalized growth,"locus YHR013C, strain ard1, stronger effect = lower value",0.933
same,normalized growth,"locus YHR027C, strain rpn1, stronger effect = lower value",0.913 (active)
same,normalized growth,"locus YHR030C, strain SLT2, stronger effect = lower value",0.983
same,normalized growth,"locus YHR079C, strain IRE1 (second series), stronger effect = lower value",0.983
same,normalized growth,"locus YHR079C, strain IRE1, stronger effect = lower value",0.974
same,normalized growth,"locus YHR094C, strain hxt1, stronger effect = lower value",0.987
same,normalized growth,"locus YHR129C, strain ARP1, stronger effect = lower value",0.995
same,normalized growth,"locus YHR142W, strain chs7, stronger effect = lower value",0.958
same,normalized growth,"locus YHR200W, strain rpn10, stronger effect = lower value",0.987
same,normalized growth,"locus YIL066C, strain RNR3, stronger effect = lower value",1.03
same,normalized growth,"locus YIL073C, strain SPO22, stronger effect = lower value",1.01
same,normalized growth,"locus YIL125W, strain kgd1, stronger effect = lower value",0.999
same,normalized growth,"locus YIR030C, strain dcg1, stronger effect = lower value",0.985
same,normalized growth,"locus YJL092W, strain hpr5, stronger effect = lower value",1.01
same,normalized growth,"locus YJL095W, strain BCK1 (second series), stronger effect = lower value",0.966
same,normalized growth,"locus YJL095W, strain BCK1, stronger effect = lower value",1.01 and 0.986
same,normalized growth,"locus YJL115W, strain asf1, stronger effect = lower value",1.01
same,normalized growth,"locus YJL129C, strain trk1, stronger effect = lower value",1.02
same,normalized growth,"locus YJL134W, strain LCB3, stronger effect = lower value",0.996
same,normalized growth,"locus YJL154C, strain vps35, stronger effect = lower value",1.03
same,normalized growth,"locus YJL164C, strain tpk1, stronger effect = lower value",0.927
same,normalized growth,"locus YJL166W, strain qcr8, stronger effect = lower value",0.953
same,normalized growth,"locus YJL168C, strain set2, stronger effect = lower value",0.987
same,normalized growth,"locus YJL187C, strain SWE1 (second series), stronger effect = lower value",0.976
same,normalized growth,"locus YJR043C, strain POL32, stronger effect = lower value",1.06
same,normalized growth,"locus YJR066W, strain TOR1, stronger effect = lower value",0.882
same,normalized growth,"locus YKL009W, strain mrt4, stronger effect = lower value",1.03
same,normalized growth,"locus YKL068W, stronger effect = lower value",1.02
same,normalized growth,"locus YKL085W, strain MDH1 (second series), stronger effect = lower value",1.04
same,normalized growth,"locus YKL085W, strain MDH1, stronger effect = lower value",1.04
same,normalized growth,"locus YKL160W, strain elf1, stronger effect = lower value",0.954
same,normalized growth,"locus YKL190W, strain CNB1, stronger effect = lower value",1.03
same,normalized growth,"locus YKR001C, strain vps1, stronger effect = lower value",1
same,normalized growth,"locus YKR026C, strain gcn3, stronger effect = lower value",1.01
same,normalized growth,"locus YKR091W, strain srl3, stronger effect = lower value",1
same,normalized growth,"locus YLL001W, strain dnm1, stronger effect = lower value",1.01
same,normalized growth,"locus YLL026W, stronger effect = lower value",1
same,normalized growth,"locus YLL041C, strain sdh2, stronger effect = lower value",0.996
same,normalized growth,"locus YLR027C, strain aat2, stronger effect = lower value",0.981
same,normalized growth,"locus YLR039C, strain RIC1, stronger effect = lower value",1.1
same,normalized growth,"locus YLR058C, strain SHM2, stronger effect = lower value",0.989
same,normalized growth,"locus YLR102C, strain apc9, stronger effect = lower value",0.981
same,normalized growth,"locus YLR113W, strain HOG1, stronger effect = lower value",0.975
same,normalized growth,"locus YLR221C, strain rsa3, stronger effect = lower value",0.954
same,normalized growth,"locus YLR258W, strain gsy2, stronger effect = lower value",0.98
same,normalized growth,"locus YLR262C, strain YPT6 (second series), stronger effect = lower value",0.886
same,normalized growth,"locus YLR262C, strain YPT6, stronger effect = lower value",1.14
same,normalized growth,"locus YLR268W, strain sec22, stronger effect = lower value",1.01
same,normalized growth,"locus YLR320W, strain mms22, stronger effect = lower value",0.968
same,normalized growth,"locus YLR330W, strain CHS5, stronger effect = lower value",1
same,normalized growth,"locus YLR342W, strain FKS1 (second series), stronger effect = lower value",1.05
same,normalized growth,"locus YLR342W, strain FKS1, stronger effect = lower value",0.919
same,normalized growth,"locus YLR357W, strain rsc2, stronger effect = lower value",0.893
same,normalized growth,"locus YLR370C, strain arc18, stronger effect = lower value",0.957
same,normalized growth,"locus YLR371W, strain rom2, stronger effect = lower value",0.991
same,normalized growth,"locus YLR384C, strain iki3, stronger effect = lower value",0.981
same,normalized growth,"locus YLR418C, strain cdc73, stronger effect = lower value",0.984
same,normalized growth,"locus YML016C, strain PPZ1, stronger effect = lower value",0.99
same,normalized growth,"locus YML032C, strain rad52, stronger effect = lower value",1.01
same,normalized growth,"locus YML120C, strain ndi1, stronger effect = lower value",0.999
same,normalized growth,"locus YML124C, strain tub3, stronger effect = lower value",0.99
same,normalized growth,"locus YMR058W, strain fet3, stronger effect = lower value",0.655 (active)
same,normalized growth,"locus YMR078C, strain ctf18, stronger effect = lower value",0.977
same,normalized growth,"locus YMR125W, strain sto1, stronger effect = lower value",1.01
same,normalized growth,"locus YMR129W, stronger effect = lower value",1.01
same,normalized growth,"locus YMR205C, strain PFK2, stronger effect = lower value",0.991
same,normalized growth,"locus YMR223W, strain ubp8, stronger effect = lower value",0.985
same,normalized growth,"locus YMR231W, strain pep5, stronger effect = lower value",0.99
same,normalized growth,"locus YMR263W, strain SAP30, stronger effect = lower value",0.985
same,normalized growth,"locus YMR307W, strain GAS1, stronger effect = lower value",0.985
same,normalized growth,"locus YNL067W, strain RPL9B, stronger effect = lower value",0.973
same,normalized growth,"locus YNL071W, strain lat1, stronger effect = lower value",1.02
same,normalized growth,"locus YNL153C, strain GIM3, stronger effect = lower value",0.988
same,normalized growth,"locus YNL183C, strain NPR1, stronger effect = lower value",0.914
same,normalized growth,"locus YNL209W, strain ssb2, stronger effect = lower value",0.793 (active)
same,normalized growth,"locus YNL233W, strain BNI4, stronger effect = lower value",0.991
same,normalized growth,"locus YNL248C, strain rpa49, stronger effect = lower value",1.03
same,normalized growth,"locus YNL250W, strain rad50, stronger effect = lower value",0.959
same,normalized growth,"locus YNL271C, strain bni1, stronger effect = lower value",0.981
same,normalized growth,"locus YNL298W, strain CLA4, stronger effect = lower value",0.995
same,normalized growth,"locus YNL307C, strain MCK1, stronger effect = lower value",0.985
same,normalized growth,"locus YNL322C, strain KRE1 (second series), stronger effect = lower value",0.988
same,normalized growth,"locus YNR049C, strain mso1, stronger effect = lower value",1.01
same,normalized growth,"locus YNR052C, strain pop2, stronger effect = lower value",0.985
same,normalized growth,"locus YOL012C, strain htz1",0.851
same,normalized growth,"locus YOL147C, strain pex11, stronger effect = lower value",1.01
same,normalized growth,"locus YOR001W, strain rrp6, stronger effect = lower value",1.02
same,normalized growth,"locus YOR061W, strain CKA2, stronger effect = lower value",1.04
same,normalized growth,"locus YOR069W, strain VPS5, stronger effect = lower value",0.989
same,normalized growth,"locus YOR070C, strain gyp1, stronger effect = lower value",0.986
same,normalized growth,"locus YOR080W, strain dia2, stronger effect = lower value",1
same,normalized growth,"locus YOR083W, strain WHI5, stronger effect = lower value",0.968
same,normalized growth,"locus YOR106W, strain vam3, stronger effect = lower value",0.852 (active)
same,normalized growth,"locus YOR136W, strain idh2, stronger effect = lower value",0.979
same,normalized growth,"locus YOR144C, strain elg1, stronger effect = lower value",0.981
same,normalized growth,"locus YOR184W, strain ser1, stronger effect = lower value",1.05
same,normalized growth,"locus YOR231W, strain MKK1, stronger effect = lower value",0.966
same,normalized growth,"locus YOR265W, strain rbl2, stronger effect = lower value",0.984
same,normalized growth,"locus YOR270C, strain vph1, stronger effect = lower value",0.946
same,normalized growth,"locus YOR290C, strain snf2, stronger effect = lower value",0.983
same,normalized growth,"locus YOR316C, strain cot1, stronger effect = lower value",0.98
same,normalized growth,"locus YPL051W, strain arl3, stronger effect = lower value",0.833 (active)
same,normalized growth,"locus YPL078C, strain atp4, stronger effect = lower value",0.992
same,normalized growth,"locus YPL106C, strain sse1, stronger effect = lower value",0.923
same,normalized growth,"locus YPL240C, strain hsp82, stronger effect = lower value",0.985
same,normalized growth,"locus YPL256C, strain CLN2, stronger effect = lower value",0.982
same,normalized growth,"locus YPR119W, strain clb2, stronger effect = lower value",0.981
same,normalized growth,"locus YPR141C, strain kar3, stronger effect = lower value",0.982
same,normalized growth,"locus YPR163C, strain tif3, stronger effect = lower value",0.991
same,normalized growth,"locus YPR167C, strain met16, stronger effect = lower value",0.987
same,normalized growth,"strain wtn01, stronger effect = lower value",1.03
